Results published in the supplement of paper PMC6555819.

Key:
Experiment in all cases: PBM binding z-score (relative to random genomic background probes); higher = stronger binding; sequences stand for … in GC…GCGATTGACAGCGTAGAATGAAGG
[1] = tested on: FXR:RXRa (NR concentration 270 nM, RXRa partner concentration 90 nM)
In short: (§1)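 Random background probes are the reference for binding z-scores. These scores derive from regression-normalized fluorescence on custom Agilent 4×180K protein-binding microarrays incubated 1 h with ligand-free nuclear receptor dimers. Binding was detected with antibodies against each partner (one per run).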

[2] = tested on: LXRa:RXRa (NR concentration 270 nM, RXRa partner concentration 90 nM)
In short: as §1

[3] = tested on: LXRa homodimer (NR concentration 270 nM)
In short: as §1

[4] = tested on: LXRb:RXRa (NR concentration 270 nM, RXRa partner concentration 90 nM)
In short: as §1

[5] = tested on: LXRb homodimer (NR concentration 270 nM)
In short: as §1

[6] = tested on: PPARa:RXRa (NR concentration 270 nM, RXRa partner concentration 90 nM)
In short: as §1

[7] = tested on: PPARg:RXRa (NR concentration 180 nM, RXRa partner concentration 90 nM)
In short: as §1

[8] = tested on: PPARg:RXRa 270nM:90nM, anti-RXR (NR concentration 270 nM, RXRa partner concentration 90 nM)
In short: as §1

[9] = tested on: PPARg:RXRa 30nM:10nM, anti-RXR (NR concentration 30 nM, RXRa partner concentration 10 nM)
In short: as §1

[10] = tested on: PPARg:RXRa 90nM:30nM, anti-RXR (NR concentration 90 nM, RXRa partner concentration 30 nM)
In short: as §1

| Sequence | PBM binding z-score [1] | PBM binding z-score [2] | PBM binding z-score [3] | PBM binding z-score [4] | PBM binding z-score [5] | PBM binding z-score [6] | PBM binding z-score [7] | PBM binding z-score [8] | PBM binding z-score [9] | PBM binding z-score [10] |
| --- | --- | --- | --- | --- | --- | --- | --- | --- | --- | --- |
| TCTTGTAGATCAGGCAGGTTAAGAAAGCCTGAGT | 0.09 | 0.00615 | -0.308 | 0.209 | -0.455 | 0.43 | -0.505 | 0.864 | 2.52 | 1.62 |
| AGTCAAAGTTCATCTAGGTAACGTAAGATATGCT | 6.73 | 6 | 5.07 | 3.62 | 1.73 | 4.84 | 6.6 | 6.14 | 3.3 | 5.53 |
| AATACAGGGTCATCGTAGGCCATAGTACGCACAG | 7.3 | 6.74 | 3.23 | 4.97 | 1.39 | 6.02 | 6.89 | 6.05 | 2.98 | 4.83 |
| ATCGAAAGGTCGAAGTGAGTATAGAGAAAGGGAA | 3.94 | 3.53 | 0.221 | 2.69 | 0.919 | 4.23 | 2.38 | 3.01 | 1.33 | 2.56 |
| CGTCAAAGTTCAAGGTACCGTAACAGAAAGCAGC | 6.16 | 5.65 | 3.11 | 3.48 | 0.91 | 4.61 | 4 | 4.81 | 1.82 | 3.9 |
| CCTAGTTGGTCAGCAGGTCACACACCGGATATGA | 1.89 | 1.8 | 1.16 | 2 | 0.372 | 2.85 | 2.27 | 2.51 | 0.854 | 1.83 |
| CCTCGGAGGACAACAGGAGGTCAGTGCTGCCAGA | 0.821 | 1.62 | 1.58 | 1.15 | -0.378 | 1.62 | 0.333 | 0.375 | -0.857 | -0.495 |
| CTACCAAGGAGAACAAGGTCGTTGATTACTATTC | 0.511 | 0.515 | 0.637 | 0.992 | 0.011 | 0.978 | 0.183 | -0.0538 | -0.107 | -0.114 |
| ATCTCTAGGTAAAGATAGTTCAGTGATTGCAAAT | 0.768 | 3.86 | 0.679 | 1.04 | 0.794 | 0.72 | 0.511 | 0.72 | 0.406 | 0.607 |
| ACTAGCAGGCCAAGGGTCACTCAAGATTAGTCCG | 2.48 | 2.76 | 0.0687 | 2.81 | -0.402 | 4.43 | 7.75 | 7.53 | 7.41 | 8.63 |
| ATCGAAAAGTCGACGAGGTGAGTATACACCGTTT | 0.048 | -0.0396 | -0.471 | 0.0525 | -0.29 | 0.426 | 0.914 | 0.0655 | 0.0856 | -0.125 |
| CCGACTGGGGCATAAGGTTTCCATAAGCCAGCCC | 0.03 | -0.0633 | -0.565 | -0.536 | -1.41 | 0.26 | 1.11 | 1.75 | -0.0792 | 1.44 |
| CAGTCTAGGTCAGGGCCAGTATAGGAGGAACGTT | 1.52 | 1.1 | -0.0547 | 0.856 | -0.215 | 2.68 | 2.64 | 2.85 | 1 | 1.96 |
| AGAACGAGGGCAATGAGTTGATAGCCCGGGTGGC | 0.0897 | 0.0637 | -0.355 | -0.437 | -0.943 | 1.34 | 1.01 | 0.868 | -0.3 | 0.416 |
| CATACAGGGTCAGCTAGGCCAGGGTAGGGACGGC | 4.52 | 2.89 | -0.0552 | 1.98 | 0.437 | 4.12 | 3.01 | 2.84 | 0.569 | 1.95 |
| CGAACTAGGTCATTGACAGAACAGTGAATAGTAA | 4.26 | 2.84 | 0.516 | 2 | 0.18 | 4.66 | 7.52 | 6.34 | 4.05 | 5.58 |
| CCTATCAGTTGACCATAAGGGCAACCGAAGCTCG | 0.965 | 0.314 | 0.218 | 0.583 | 0.56 | 0.693 | 0.456 | 0.233 | -0.0186 | 0.0779 |
| CCAACTGGGCCACGAAAGGTCATTGATTCAGTGA | 3.69 | 5.09 | 4.15 | 4.41 | 0.134 | 4.75 | 4.7 | 4.74 | 1.7 | 3.62 |
